Hits are enriched below; roughly 14% of the tested compounds scored in any of these assays.
FBPA Giardia inh: inhibitors of Giardia lamblia fructose-1,6-bisphosphate aldolase | hit rate 0.71% among 290,000 | AID 2451 | Potency, µM (titrated, usually from 59.6 µM), for inactives: at the top dose activity, negative = inhibition, hits mostly inhibitors | purified Giardia FBPA; further: potency means the concentration at half of the fitted maximal effect; nearly all actives have a fitted effect of over 55% in size
Target sequence (A8B2U2 whole entry, looked up): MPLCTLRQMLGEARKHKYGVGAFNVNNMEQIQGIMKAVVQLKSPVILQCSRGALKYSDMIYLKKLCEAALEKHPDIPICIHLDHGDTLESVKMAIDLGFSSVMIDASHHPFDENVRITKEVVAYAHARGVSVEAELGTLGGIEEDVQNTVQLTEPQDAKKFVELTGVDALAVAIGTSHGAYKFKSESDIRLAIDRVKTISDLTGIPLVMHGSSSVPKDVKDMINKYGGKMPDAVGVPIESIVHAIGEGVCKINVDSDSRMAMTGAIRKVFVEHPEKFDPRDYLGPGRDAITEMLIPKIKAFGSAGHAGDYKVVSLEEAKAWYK
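Giardia FBPA (40 nM reagent) was preincubated 10 min at RT with compound (up to 57.5 uM final), then substrate plus GAPDH/TPI/NAD/arsenate coupling system with diaphorase/resazurin was added; resorufin fluorescence (525/598 nm) was read after 20 min.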
Pf growth 96h: P. falciparum growth inhibition at 96 hour, primary screen for plastid delayed-death inhibitors; P. falciparum luciferase reporter growth, 96 h; hit rate 6.9% among 320,000; Potency, µM (doses to about 28.7 µM), without a hit: at the top dose activity change, negative = inhibition, hits mostly inhibitors; further: potency means the concentration at half of the fitted maximal effect
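Readout is luminescence from an integrated firefly luciferase in P. falciparum. Red cells, 2% hematocrit and 0.05% parasitemia final, were cultured with compound through two parasite generations (96 hours) at 37 C, 5% CO2.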
Pf growth 48h: inhibits P. falciparum growth in the first generation, 48 h. P. falciparum luciferase growth in erythrocytes, 48 h. Potency, µM (top dose mostly 28.7 µM), for the others: top-dose activity change, negative = inhibition, actives largely listed as inhibitors. hit rate 5.9% among 310,000; further: potency means the concentration at half of the fitted maximal effect
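Read-out is firefly luciferase luminescence from an integrated reporter in P. falciparum, so falling signal marks reduced parasite growth. Infected erythrocytes were at 2% hematocrit and 0.1% parasitemia (final) in Albumax-supplemented RPMI 1640.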
Sm TGR block: blocks Schistosoma mansoni thioredoxin glutathione reductase | Q962Y6 | purified TGR, DTNB reduction, TNB absorbance 405 nm | Potency, µM (doses to about 114 µM), without a hit: top-dose activity change, negative = inhibition, usual class: inhibitors | hit rate 3% among 360,000 | AID 485364; further: potency means the concentration at half of the fitted maximal effect; nearly all actives have a fitted effect of over 60% in size
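TGR 20 nM + NADPH 100 uM (dispensed conc.), cpd preinc 15 min RT; start with NADPH (500 uM addition) then DTNB (15 mM addition). Kinetic TNB absorbance, 405 nm filter. Four-parameter Hill fit across titration.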
HCMV inh: human cytomegalovirus inhibition. HFF cells, HCMV-luciferase reporter, 72 h; hits give low values. activity change, negative = inhibition, % at 57.5 µM. hit rate 4.5% among 410,000. AID 1259415; in the data active means activity change below about -60%; inconclusive means no clear call, values can overlap the other calls; inactive means above about -39%
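Inhibition of viral replication was scored as loss of reporter luminescence in HFFs infected with HCMV-luciferase (MOI 1 PFU/cell) for 72 h; compounds tested at 2 doses, normalized to buffer and Salinomycin controls.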
* hit, by the source's call; i = inactive; u = inconclusive; x = no result given; ! = not confirmed by another sample. Unless noted, the call rests on the fitted dose curve; in most records, active means well fitted curve in the direction sought with a large enough effect; inconclusive means small, poorly fitted or top-dose-only effect, or another doubt; inactive means no such curve, though single readings can be large; an effect the other way counts as inactive or inconclusive. On the % scale 0 is the no-effect control and ±100 the full control effect.

SMILES	FBPA Giardia inh	Pf growth 96h	Pf growth 48h	Sm TGR block	HCMV inh
Cc1ccc(C2(C)NC(=O)N(CC(=O)N3CCN(C(=O)c4cccs4)CC3)C2=O)cc1 (centres undefined)	x	-12%	-26%	-5%	-21
C=C(C)COc1ccc(-c2[nH]ncc2-c2ccc(OC)cc2)c(O)c1	-8%	u	u	8%	-70*
COc1cccc(NC(=S)NC(=O)c2cncc(Br)c2)c1	x	x	x	x	42
COCCN(C(=O)Cc1ccc(S(=O)(=O)N2CCOCC2)s1)c1c(N)n(CC(C)C)c(=O)[nH]c1=O	x	x	x	x	-4
Cc1ccc(NC(=O)c2cc(Cl)ccc2[N+](=O)[O-])cc1C	-4%	14%	-2%	1%	-73*
CC(=O)Nc1cc(NC(C)=O)cc(C(=O)OCC(=O)c2ccc3c(c2)NC(=O)CO3)c1	x	34%	-24%	9%	-10
CCc1nnc(SCc2nc(-c3ccccc3Cl)oc2C)c2cc3sc(C)cc3n12	x	x	x	-2%	29
O=C(NNC(=O)c1ccc2ccccc2c1)c1ccc(Cl)c(Cl)c1	x	x	x	x	-28
O=[N+]([O-])c1cccc2c([N+](=O)[O-])cccc12	x	5.9µM*	12%	0%	-17
O=C(CCCn1c(=O)[nH]c2ccsc2c1=O)N1CCN(c2cccc(C(F)(F)F)c2)CC1	x	x	x	3%	-105*
Cc1c(C(=O)C(=O)NCCC2=CCCCC2)c2ccccc2n1C	1%	4%	u	-1%	-62*
Oc1ccc(Br)cc1-c1ccn[nH]1	-25%	30%	23%	-5%	u
COc1ccc(N(CC(O)Cn2c3ccccc3c3ccccc32)S(=O)(=O)c2ccccc2)cc1 (centres undefined)	-6%	10µM*	u	1%	-78*
CNc1nc(OC)nc(N2CCOCC2)n1	0%	-8%	12%	0%	21
CCC(c1nnnn1-c1c(C)cccc1C)N1CCCN(Cc2ccc(F)cc2)CC1 (centres undefined)	x	x	x	x	-12
CC(=O)Nc1cc2oc3ccccc3c2cc1[N+](=O)[O-]	x	x	x	x	-84*
Cc1cc(C(=O)N2CCN(c3ccc(F)cc3)CC2)c2c(C)nn(-c3cccc(Cl)c3C)c2n1	x	x	x	13%	1
COc1ccc(CCNC(=O)CCC(=O)N2CC(C)Oc3ccccc32)cc1OC (centres undefined)	-11%	u	-22%	-30%	110
Cc1ccc(CNC(=O)C2CCN(S(=O)(=O)c3c(C)noc3/C=C/c3ccccc3F)CC2)o1	x	x	x	-3%	33
O=S1(=O)C[C@@H](N2CCC(Cc3ccccc3)CC2)[C@H](COCc2ccccc2)N1	x	x	x	x	8
CCCCNC(=O)C1c2ccccc2OCC(=O)N1Cc1ccccn1 (centres undefined)	x	x	x	x	-18
c1ccc2c(c1)Cn1nnnc1-2	2%	4.1µM*	8%	5%	-17
Cc1ccc(NC(=O)c2ccc(-n3cncn3)c([N+](=O)[O-])c2)cc1	-9%	u	u	-3%	9
CCn1cc2nc(SCc3cccc(C(F)(F)F)c3)n(Cc3ccc(OC)cc3)c(=O)c2n1	x	x	x	1%	u
C=C(C)C1CC=C(C)CC1 (centres undefined)	x	14%	5%	x	x
SMILES	FBPA Giardia inh	Pf growth 96h	Pf growth 48h	Sm TGR block	HCMV inh
COC(=O)c1sc(N/N=C/c2ccc(C(C)C)cc2)nc1C	5%	u	9.3µM*	-17%	-18
c1ccc(CNCc2ccco2)cc1	-26%	u	7%	-8%	-1
COC(=O)c1[nH]c2ccc(C)cc2c1NC(=O)CN1CCCc2ccccc21	14%	2.3µM*	4.1µM*	8%	-24
CCOc1ccc(C2C([N+](=O)[O-])=C(C)N(C)C(=O)N2C)cc1OC (centres undefined)	0%	-1%	u	1%	13
CC(C)(C)NC(=O)c1cc(Cl)ccc1[N+](=O)[O-]	3%	u	-1%	-2%	-10
Cn1c(SCc2ccc(Br)cc2)nc2ccccc2c1=O	3%	u	0%	-1%	-35
COc1ccc(-n2c(SCC(=O)N3CCOCC3)nc(O)cc2=O)cc1	x	5.9µM*	13%	-3%	20
Cc1c(S(=O)(=O)N2CCN(C(c3ccccc3)c3ccccc3)CC2)c(=O)n(C)c(=O)n1C	1%	2.3µM*	1.7µM*	-15%	33
CCOC(=O)c1c(CN2CCN(C)CC2)n(C)c2cc(Br)c(OC)cc12	0%	-25%	15µM*	-8%	-38
CCc1ccc(OCC(O)CN2CCC(CN3C(=O)c4cccc5cccc(c45)C3=O)CC2)cc1 (centres undefined)	12%	u	-9%	-6%	20
CC1(c2nnnn2C2CCCC2)CCC(=O)N1c1ccc2c(c1)OCCO2 (centres undefined)	x	x	x	x	1
CCc1ccc(CN2CCN(C(=O)Cc3ccccc3)CC2)cc1	u	33%	-7%	x	-12
Cc1cccc(OCC(O)Cn2c(=N)n(CCN3CCCCC3)c3ccccc32)c1 (centres undefined)	6%	2.6µM*	2.9µM*	2%	-62*!
O=C(N=C1c2ccccc2CN1c1ccc(F)c(F)c1)c1cccnc1	-5%	8%	u	45µM*	u
Fc1ccc(Nc2ncnc3ccc(-c4ccoc4)cc23)cc1	-6%	x	x	x	x
COc1ccccc1CCNC(=O)CSc1ccc(-c2ccco2)nn1	u	u	u	3.5µM*	21
COc1cccc(NC(=O)Nc2nnc([C@H]3C[C@H](O)[C@@H](CO)O3)s2)c1	x	x	x	x	-19
Cc1ccc(C(=O)c2c3ccc([N+](=O)[O-])cc3[n+]([O-])n2CCCN)cc1	x	u	-94%	35µM*	-2
Cc1ccc(N(CC(O)Cn2c3ccccc3c3ccccc32)S(=O)(=O)c2ccc(F)cc2)cc1 (centres undefined)	x	x	x	-9%	-92*
CN(C)CC(=O)Nc1ccc2c(c1)[C@H]1C[C@H](CC(=O)NCc3ccc4c(c3)OCO4)O[C@H](CO)[C@H]1O2	x	x	x	x	14
Fc1ccc(-c2nc3nc4ccccc4nc3n2Cc2ccco2)cc1	-8%	102%	-6%	20µM*	68
Cc1cc(C=O)c(C)n1-c1ccc2c(c1)OCO2	-13%	3.7µM*	0%	-22%	11
Cc1ccc(NC(=O)N2CCc3cc(S(=O)(=O)N4CCC(C)CC4)ccc32)cc1C	x	x	x	-2%	16
CN(c1ccccc1)S(=O)(=O)c1nnc(NC(=O)c2ccco2)s1	x	3.7µM*	-8%	-64%	1
CCC(=O)OC1C2CC3=C4CC(=O)OC(c5ccoc5)[C@]4(C)CCC3[C@@](C)(C2=O)C(CC(=O)OC)C1(C)C (some centres undefined)	-11%	x	x	x	x
Cc1sc2nc(CN3CCOCC3)[nH]c(=O)c2c1-c1ccccc1	1%	8%	10%	-5%	-28
COc1c(C)cc(C(=O)C2CCCN(C(=O)c3cccc(-n4cccn4)c3)C2)cc1C (centres undefined)	-5%	i	4%	6%	3

Screening data deposited in PubChem by National Center for Advancing Translational Sciences (NCATS).
